In the supplement of paper PMC10646978 one finds NF-kB reporter, IRF reporter and viability score data, which are given here for 13 compounds.

± gives the standard deviation.

Holding throughout (conditions): modulator concentration 10 µM
Assay [1] relates to RAW-Dual (murine macrophage reporter line). Kind of assay: NF-kB reporter (SEAP) activity fold change vs agonist alone; higher = enhanced NF-kB activity. A digest of the protocol:
(§1)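 Compound reached 10 μM final in each well by pin transfer, onto RAW-Dual murine macrophage reporter cells seeded at 50 000 per well in 384-well plates. After 1 hour at 37 °C, the cells were stimulated overnight with a PRR agonist. SEAP in the supernatant was read with QUANTI-Blue at 620 nm absorbance for NF-κB, and Lucia luciferase was read with QUANTI-Luc luminescence for IRF. Each signal was turned into fold change against the mean agonist-only control on the same plate, and two replicate plates were averaged with propagated errors.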

Assay [2] has the same test system. Put plainly: IRF reporter (Lucia luciferase) activity fold change vs agonist alone; higher = enhanced IRF activity. A digest of the protocol: as §1
For assay [3] the test system is unchanged. Kind of assay: viability score (confluency relative to resting cells, overnight) (fraction); higher = more viable, active = viable (0.7 or more). A digest of the protocol:
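RAW-Dual macrophages in 384-well plates were treated overnight with compound at 10 μM final. IncuCyte imaging recorded confluency, and IncuCyte software built two confluency masks across every imaged well. The viability score expresses confluency relative to resting cells and was judged against a cutoff, which a compound met only if both masks exceeded 70% of resting cells.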

[4] abbreviates: agonist: CpG ODN 1826 0.5 ug/mL.

Take `CCCCOC(=O)C1=C(C)NC2=C(C(=O)CCC2)C1c1cccc(C(F)(F)F)c1` (stereo unspecified): the NF-kB reporter came to 0.981 ± 0.1 in assay [1] (setting [4]), 1.01 ± 0.057 in assay [1] (agonist: LPS 0.1 ug/mL) and 0.939 ± 0.058 in assay [1] (agonist: MPLA […]). In addition, the IRF reporter in assay [2] (agonist: 3'3'-cGAMP 10 ug/mL) worked out at 0.993 ± 0.025; in assay [2] (agonist: LPS 0.1 ug/mL), 1.56 ± 0.28; in assay [2] (agonist: MPLA […]), 1.15 ± 0.17. The viability score in assay [3] was 1.01 (active).
In the case of `CC1=C(C(=O)Nc2cccc(C)n2)C(c2cccs2)C2=C(CC(C)(C)CC2=O)N1` (stereo unspecified), the results for the NF-kB reporter in assay [1] (setting [4]), in assay [1] (agonist: LPS 0.1 ug/mL) and in assay [1] (agonist: MPLA […]) were 1.03 ± 0.18, 1.09 ± 0.14 and 0.869 ± 0.069, respectively. The IRF reporter was determined as 0.913 ± 0.027 in assay [2] (agonist: 3'3'-cGAMP 10 ug/mL), 1.2 ± 0.12 in assay [2] (agonist: LPS 0.1 ug/mL) and 1.25 ± 0.16 in assay [2] (agonist: MPLA […]). The viability score in assay [3] was 1 (active).
For the compound `CC(C)(C)CC(=O)Nc1nc2ccc(S(C)(=O)=O)cc2s1`, the NF-kB reporter in assay [1] (setting [4]) turned out to be 0.987 ± 0.12; in assay [1] (agonist: LPS 0.1 ug/mL), 1.19 ± 0.068; in assay [1] (agonist: MPLA […]), 1.25 ± 0.12. Moreover, the figures for the IRF reporter in assay [2] (agonist: 3'3'-cGAMP 10 ug/mL), in assay [2] (agonist: LPS 0.1 ug/mL) and in assay [2] (agonist: MPLA […]) were 0.787 ± 0.033, 0.831 ± 0.11 and 0.779 ± 0.23, respectively. For the same compound, the viability score in assay [3] is 0.948 (active).
In the case of `Brc1ccc(C(Cc2ccccc2)Nc2ccccn2)cc1` (stereo unspecified), the NF-kB reporter in assay [1] (setting [4]) came out at 0.255 ± 0.014; in assay [1] (agonist: LPS 0.1 ug/mL), 1.07 ± 0.071; in assay [1] (agonist: MPLA […]), 0.929 ± 0.084. Further, the IRF reporter in assay [2] (agonist: 3'3'-cGAMP 10 ug/mL) was determined as 1.27 ± 0.042; in assay [2] (agonist: LPS 0.1 ug/mL) it was 1.75 ± 0.12; in assay [2] (agonist: MPLA […]), 1.28 ± 0.12. Further, in assay [3], the viability score is 0.959 (active).
Consider `CCN(CC)c1ccc(C2Nc3ccccc3-c3nnc(SC)nc3O2)c(OC)c1` (stereo unspecified), for which the values for the NF-kB reporter in assay [1] (setting [4]), in assay [1] (agonist: LPS 0.1 ug/mL) and in assay [1] (agonist: MPLA […]) were 0.889 ± 0.07, 0.986 ± 0.066 and 0.985 ± 0.059, respectively. The IRF reporter in assay [2] (agonist: 3'3'-cGAMP 10 ug/mL) is 0.954 ± 0.024; in assay [2] (agonist: LPS 0.1 ug/mL), 1.39 ± 0.24; in assay [2] (agonist: MPLA […]), 0.87 ± 0.076. Also, in assay [3], the viability score was 1.01 (active).
For `CCOc1ccc(C(=O)NCc2cccnc2)cc1Br`, the figures for the NF-kB reporter in assay [1] (setting [4]), in assay [1] (agonist: LPS 0.1 ug/mL) and in assay [1] (agonist: MPLA […]) were 1.23 ± 0.07, 1.06 ± 0.14 and 1.04 ± 0.036, respectively. In addition, the results for the IRF reporter in assay [2] (agonist: 3'3'-cGAMP 10 ug/mL), in assay [2] (agonist: LPS 0.1 ug/mL) and in assay [2] (agonist: MPLA […]) were 0.911 ± 0.058, 0.934 ± 0.14 and 1.08 ± 0.26, respectively. Moreover, in assay [3], the viability score was 0.999 (active).
On to `COc1ccc2c(C)nc(Nc3nc(C)cc(-c4ccccc4)n3)nc2c1`, for which the NF-kB reporter in assay [1] (setting [4]) was 0.791 ± 0.079; in assay [1] (agonist: LPS 0.1 ug/mL) it was 0.879 ± 0.065; in assay [1] (agonist: MPLA […]), 1.07 ± 0.1. The IRF reporter in assay [2] (agonist: 3'3'-cGAMP 10 ug/mL) was 0.914 ± 0.043; in assay [2] (agonist: LPS 0.1 ug/mL), 1.28 ± 0.12; in assay [2] (agonist: MPLA […]) it was 1.37 ± 0.17. For the same compound, in assay [3], the viability score was 1.03 (active).
With `CCOC(=O)C1=C(C)NC(C)=C(C(=O)OC)C1c1ccc([N+](=O)[O-])cc1` (stereo unspecified), the values for the NF-kB reporter in assay [1] (setting [4]), in assay [1] (agonist: LPS 0.1 ug/mL) and in assay [1] (agonist: MPLA […]) were 0.97 ± 0.24, 1.01 ± 0.12 and 1.13 ± 0.23, respectively. Besides, the IRF reporter was 1.16 ± 0.049 in assay [2] (agonist: 3'3'-cGAMP 10 ug/mL), 1.01 ± 0.21 in assay [2] (agonist: LPS 0.1 ug/mL) and 1.09 ± 0.21 in assay [2] (agonist: MPLA […]). Further, in assay [3], the viability score is 0.985 (active).
`COC(=O)c1cc(NC(=O)c2cc(OC)c(OC)cc2[N+](=O)[O-])cc(C(=O)OC)c1`: the results for the NF-kB reporter in assay [1] (setting [4]), in assay [1] (agonist: LPS 0.1 ug/mL) and in assay [1] (agonist: MPLA […]) were 0.99 ± 0.1, 1.03 ± 0.057 and 0.913 ± 0.074, respectively. Further, the IRF reporter in assay [2] (agonist: 3'3'-cGAMP 10 ug/mL) was 0.999 ± 0.063; in assay [2] (agonist: LPS 0.1 ug/mL), 1.59 ± 0.19; in assay [2] (agonist: MPLA […]), 1.22 ± 0.091. In addition, the viability score in assay [3] is 1.01 (active).
Consider `O=C(O)c1cccnc1C(=O)O`, for which the NF-kB reporter in assay [1] (setting [4]) amounted to 1.03 ± 0.087; in assay [1] (agonist: LPS 0.1 ug/mL) it was 1.04 ± 0.07; in assay [1] (agonist: MPLA […]) it was 0.971 ± 0.022. In addition, the IRF reporter in assay [2] (agonist: 3'3'-cGAMP 10 ug/mL) turned out to be 0.941 ± 0.052; in assay [2] (agonist: LPS 0.1 ug/mL) it was 0.981 ± 0.12; in assay [2] (agonist: MPLA […]), 0.867 ± 0.07. In addition, the viability score in assay [3] was 1 (active).
For the compound `C(=C\c1ccccc1)/CN1CCN(C(c2ccccc2)c2ccccc2)CC1`, the NF-kB reporter in assay [1] (setting [4]) amounted to 1.14 ± 0.16; in assay [1] (agonist: LPS 0.1 ug/mL), 0.957 ± 0.37; in assay [1] (agonist: MPLA […]), 0.989 ± 0.065. Moreover, the results for the IRF reporter in assay [2] (agonist: 3'3'-cGAMP 10 ug/mL), in assay [2] (agonist: LPS 0.1 ug/mL) and in assay [2] (agonist: MPLA […]) were 0.828 ± 0.028, 1.23 ± 0.44 and 1.33 ± 0.1, respectively. Besides, the viability score in assay [3] was 0.979 (active).
For `O=C(CN(CCc1ccccc1)S(=O)(=O)c1ccc(Cl)cc1)NCc1ccccn1`, the NF-kB reporter in assay [1] (setting [4]) amounted to 0.824 ± 0.065; in assay [1] (agonist: LPS 0.1 ug/mL), 0.95 ± 0.049; in assay [1] (agonist: MPLA […]) it was 0.987 ± 0.092. For the same compound, the IRF reporter was found to be 0.741 ± 0.035 in assay [2] (agonist: 3'3'-cGAMP 10 ug/mL), 1.45 ± 0.084 in assay [2] (agonist: LPS 0.1 ug/mL) and 1.49 ± 0.16 in assay [2] (agonist: MPLA […]). Besides, in assay [3], the viability score is 1.02 (active).
For `FC(F)(F)c1nnc2ccc(NC3CCN(c4ncnc5c4CCCC5)CC3)nn12`, the NF-kB reporter was found to be 1.19 ± 0.096 in assay [1] (setting [4]), 1.52 ± 0.13 in assay [1] (agonist: LPS 0.1 ug/mL) and 1.79 ± 0.13 in assay [1] (agonist: MPLA […]). Besides, the IRF reporter in assay [2] (agonist: 3'3'-cGAMP 10 ug/mL) came to 1.17 ± 0.086; in assay [2] (agonist: LPS 0.1 ug/mL), 1.46 ± 0.091; in assay [2] (agonist: MPLA […]), 1.4 ± 0.18. In assay [3], the viability score was 0.972 (active).
